Screens from PubChem BioAssay.
Shown are actives, neighbours in structure and some others; about 2.1% of the full set was active somewhere.
ClpP mod: qHTS Assay for Activators of ClpP; 340,000 tested, 1.9% active; purified B. subtilis ClpP, FRET peptide cleavage, 20 min; Potency, µM (titrated, usually from 57.5 µM); active = well fitted falling curve with a large enough effect; inconclusive = small, poorly fitted or top-dose-only effect; inactive = no such curve, though single readings can be large or run the other way; also: the source files actives as falling curves though it sought activators and does not explain the sign; nearly all actives have a fitted effect of over 65% in size
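Buffer: 100 mM Tris/HCl pH8, 100 mM KCl, 0.05% low protease BSA, 2.5% glycerol, 0.01% Tween-20. ClpP 10 microg/mL final; 20 min RT; delta FRET normalized to ADEP and DMSO controls.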
Mito fusion act: blocks mitochondrial division or promotes mitochondrial fusion; Potency, µM (titrated, usually from 46.1 µM), actives largely listed as activators; 320,000 tested, 0.23% active; S. cerevisiae fusion-defective mutant growth rescue, CellTiterGlo 48 h; also: nearly all actives have a fitted effect of over 45% in size
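Yeast fusion mutant, YPEG (non-fermentable carbon), compound, 48 h at 37C non-permissive; CellTiterGlo added, 10 min RT, luminescence read. Rescued growth = division inhibition.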
uPA surface inh: blocks generation of uPA at the cell surface; Potency, µM (titrated, usually from 38.3 µM), most hits filed as inhibitors; AID 540303; cell surface uPA generation assay, qHTS; 330,000 tested, 0.31% active; active = well fitted inhibition curve with a large enough effect; inconclusive = small, poorly fitted or top-dose-only effect; inactive = no such curve, though single readings can be large or run the other way; tested in mouse RAW 264.7 cells; also: nearly all actives have a fitted effect of over 55% in size
B2AR arrestin: beta2AR (human) beta-arrestin recruitment activity; Potency, µM (doses to about 46.1 µM), usual class: activators; beta-arrestin recruitment to beta2AR, cell-based reporter; 330,000 tested, 0.02% active; P07550; also: nearly all actives have a fitted effect of over 65% in size
Giardia killer: Giardia lamblia killing; Giardia lamblia trophozoite viability; activity change, % at 7.66 µM, hits read low; 340,000 tested, 0.15% active; in the data active = activity change below about -80%; inconclusive = between about -30% and that limit;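 also: parasites exposed to compound for two days anaerobically before the ATP read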
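ATP-content bioluminescence gauges trophozoite survival. Cells (100/well) receive compound and incubate anaerobically for 48 hrs at 37 deg C; detection reagent follows for 15-30 min at room temperature.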
p53 reactivation: mutant p53 re-activation in reporter cells; AID 504706; H1299 p53-A138V BP100-luciferase reporter, luminescence, 24 h; 320,000 tested, 0.063% active; Potency, µM (doses to about 92.2 µM), hits mostly activators; also: nearly all actives have a fitted effect of over 45% in size
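H1299 (p53-null), stable ts p53-A138V + BP100-Luc; 1000 cells/well, Opti-MEM/10% FBS; cpd 4 pt, 1:5; 24 h, 37 deg C, 5% CO2; detection reagent 10 min RT; luminescence.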
Hits are given with their value; i = inactive; ? = inconclusive; nt = no result shown. Unless noted, calls follow the shape of the dose curve; as a rule, active = well fitted curve in the direction sought with a large enough effect; inconclusive = small, poorly fitted or top-dose-only effect, or another doubt; inactive = no such curve, though single readings can be large; an effect the other way counts as inactive or inconclusive.

SMILES | ClpP mod | Mito fusion act | uPA surface inh | B2AR arrestin | Giardia killer | p53 reactivation
Cc1ccc(C(=O)NCC(=O)OCC(=O)c2ccc3ccccc3c2)cc1 | ? | nt | nt | nt | i | nt
COc1ccc2noc3c2c1C(=O)c1ccccc1-3 | i | nt | 10µM | nt | i | nt
CC(=O)N1CCN(C(=O)c2cccc(S(=O)(=O)N3CCN(c4ccc(F)cc4)CC3)c2)CC1 | i | i | i | i | i | i
COC(=O)N/N=C/c1cc(N=Nc2ccccc2)ccc1O | nt | i | i | i | i | i
Nc1sc2c(c1C(=O)NCCc1ccccc1)CCCC2 | i | nt | nt | nt | nt | nt
COc1ccccc1-c1nnc(NC(C)=O)s1 | 28.2µM | i | i | i | i | ?
COCCn1c(N)c(S(=O)(=O)c2cccs2)c2nc3ccccc3nc21 | i | i | i | i | i | i
CC(C)Cn1c(N)c(C(=O)NCC2CCCO2)c2nc3ccccc3nc21 (configuration not stated) | 28µM | i | i | i | i | i
O=[N+]([O-])c1nn(-c2ccccc2)n(O)c1=NCc1ccc2c(c1)OCO2 | i | i | i | i | i | i
Brc1cccc(Cn2c(-c3cncs3)nc3ccccc32)c1 | i | ? | i | i | i | i
COCCNC(=O)CSc1c2c(nc3ccc(Cl)cc13)CCCC2 | i | 18µM | ? | i | i | i
Cc1ccc(-n2c(=O)[nH]c3c(C(N)=O)nc(CC(C)C)nc32)cc1 | 28.2µM | i | i | i | i | i
Cc1ccccc1N=C1NN=C(c2ccccc2F)CS1 | i | i | ? | i | i | 12.6µM
CCCOc1ccc(C(=O)Nc2ccc(-c3cc4ccccc4oc3=O)c(C)c2)cc1 | i | nt | nt | nt | nt | nt
CCN(C(=O)CSc1nc2cc(C(=O)OC)ccc2c(=O)n1Cc1ccco1)c1cccc(C)c1 | 31.6µM | i | i | i | i | i
CSc1ccccc1OCc1cc(C(=O)NC(C)c2cnn(C)c2)no1 (configuration not stated) | 28.2µM | i | i | i | i | i
CCC(=O)N1CCc2cc(Br)cc(S(=O)(=O)CCC(=O)Nc3ccc(Cl)cc3)c21 | i | nt | nt | nt | nt | nt
COc1ccccc1-n1c(=O)[nH]c2c(C(N)=O)nc(CC(C)C)nc21 | i | i | i | i | i | i
COc1cc(C(=O)N/N=C/c2ccc3c(c2)c2ccccc2n3C)ccc1O | 28µM | i | i | i | i | i
CC(=O)CSc1nc(-c2ccccc2)c(-c2ccccc2)o1 | 28µM | i | ? | i | i | i
N#Cc1cccc(NC(=O)COC(=O)Cn2nc(-c3ccccc3)oc2=O)c1 | i | i | i | i | i | i
CC1CCN(C(=O)COc2ccc(S(=O)(=O)N3CCCC3)cc2)CC1 | nt | i | i | i | i | i
CC(=O)N1CCCc2cc(S(=O)(=O)N(C)CC(=O)Nc3ccc(F)c(Cl)c3)ccc21 | i | nt | nt | nt | nt | nt
O=C(c1ccccc1)N1CCn2c(nc3ccccc32)C1 | i | i | i | i | i | i
CCCCOc1ccc(-c2nnc(-c3ccncc3)o2)cc1 | 16µM | i | i | i | i | ?
SMILES | ClpP mod | Mito fusion act | uPA surface inh | B2AR arrestin | Giardia killer | p53 reactivation
O=C(Oc1c(CN2CCOCC2)cc(Cl)c2cccnc12)c1ccccc1Cl | nt | i | i | 3.5µM | i | i
CN1CCCCCC1=Nc1ccc([N+](=O)[O-])cc1 | 11.2µM | nt | i | nt | i | nt
CC(=O)Nc1ccc(NC(=O)CCS(=O)(=O)c2ccc3c(c2)CC(=O)N3C)cc1 | i | nt | nt | nt | nt | nt
CN(C)c1cccc(/C=C(\C#N)c2ccccc2)c1 | i | i | ? | i | i | ?
O=c1[nH]c2cc3c(cc2cc1CN(Cc1ccc2c(c1)OCO2)Cc1nnnn1CC1CCCO1)OCO3 (configuration not stated) | 15.8µM | i | nt | i | i | i
O=C(Nc1nc2c(F)cccc2s1)c1ccc([N+](=O)[O-])o1 | i | i | i | i | -97 | ?
Cc1ccc2nsnc2c1NC(=O)c1ccc([N+](=O)[O-])o1 | nt | i | i | i | -85 | i
